# Only some compounds are listed: those with a hit (about 3.2% of all), similar ones and a draw of the others.
# APOBEC3G inh: inhibitors of human APOBEC3G DNA deaminase | Q9HC16 | recombinant A3G, ssDNA deamination FAM/TAMRA fluorescence | inhibition, % at 20 µM | 330,000 tested, 0.28% active;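 active = inhibition of at least 40% at 20 µM, with no more than 30% in the related APOBEC3A deaminase screen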;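 also: plate controls were DMSO wells with A3G for no effect and wells lacking A3G enzyme for full effect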
# Target sequence (Q9HC16 whole entry, looked up): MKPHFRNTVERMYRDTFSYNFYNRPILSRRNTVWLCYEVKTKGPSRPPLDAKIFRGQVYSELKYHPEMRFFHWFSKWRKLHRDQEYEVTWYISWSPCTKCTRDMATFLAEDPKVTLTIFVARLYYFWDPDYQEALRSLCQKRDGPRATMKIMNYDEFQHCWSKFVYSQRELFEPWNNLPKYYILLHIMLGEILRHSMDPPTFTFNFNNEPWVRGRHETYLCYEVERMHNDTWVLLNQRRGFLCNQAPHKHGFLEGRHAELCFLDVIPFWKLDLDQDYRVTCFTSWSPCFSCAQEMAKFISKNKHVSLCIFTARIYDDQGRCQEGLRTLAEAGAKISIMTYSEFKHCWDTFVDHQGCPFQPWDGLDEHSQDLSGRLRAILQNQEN
# A3A deaminase: human APOBEC3A DNA deaminase inhibition; recombinant A3A, FAM/TAMRA ssDNA deamination fluorescence; AID 493011; inhibition, % at 20 µM; P31941; 330,000 tested, 0.41% active;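 active = at least 40% inhibition at 20 µM here, with at most 30% in a related deaminase screen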;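 also: plate controls were A3A with DMSO for no effect and wells lacking A3A enzyme for full effect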
# NTR1 agonist: NTR1 (human) agonism | 330,000 tested, 0.17% active | activation, % at 20 µM | NTR1-U2OS beta-arrestin-GFP spot imaging, agonist mode | AID 493036;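 active = activation at or above 40% of the spot to cytoplasm intensity ratio, with at least 20 cells analyzed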;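 also: 0% = DMSO without peptide and 100% = 100 nM NTR1 peptide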
# AHR act: human AHR activation. P35869. 320,000 tested, 2.5% active. AHR-responsive luciferase reporter cells, luminescence. AID 2796. activation, % at 5 µM; in the data active = activation above about 47%;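 also: 0% = vehicle wells and 100% = reference agonist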
# * = called active by the depositor; nt = not tested or not shown.
SMILES,APOBEC3G inh,A3A deaminase,NTR1 agonist,AHR act
Cc1cc(C)c(C)c(S(=O)(=O)NCc2ccc(C(=O)NCC3CCCO3)cc2)c1C (stereo not drawn),-6,0,-1,0
O=C1CC(c2ccccc2)CC(O)=C1C=Nc1ccc(Cl)cc1 (stereo not drawn),-7,3,2,55*
COc1ccc(N(CCC(=O)O)S(=O)(=O)c2ccc(C)cc2C)cc1,-10,5,-1,1
CC(C)n1c(O)c(N=NC(=O)C2COc3ccccc3O2)c2ccccc21 (stereo not drawn),-2,0,5,58*
O=C1CN(c2ccccc2)C(=S)N1C(=O)c1ccccc1,0,-7,-1,5
CCNc1sc(C(=O)c2cccs2)c(N)c1-c1nc2ccccc2s1,5,2,12,55*
Cc1ccccc1C(=O)NC(=S)Nc1ccccc1N1CCCC1,0,-4,4,50*
Cc1ccc(-c2nc(SCC(=O)NCC3CCCO3)c(-c3ccccc3)[nH]2)cc1 (stereo not drawn),8,0,-2,70*
Clc1cccc2c1CCN(Cc1nc(-c3cnccn3)no1)C2,-4,1,2,8
CCOC(=O)C1CCN(C/C=C/c2ccccc2[N+](=O)[O-])CC1,-4,-2,0,6
O=C(Nc1ccc(F)c(Cl)c1)c1ccccc1,-7,-1,-5,56*
Oc1ccc2ccccc2c1C=NCc1ccccc1,12,5,3,56*
O=C(Nc1nnc(C2CC2)s1)c1cc([N+](=O)[O-])ccc1N1CCCCC1,-4,0,0,49*
O=C(CN1C(=O)CCSc2ccc(S(=O)(=O)N3CCCC3)cc21)Nc1ccccc1,3,1,0,3
C/C(=N/NC(=O)c1cccc(N2CCCC2=O)c1)c1ccncc1,-5,-4,2,12
COc1ccc(S(=O)(=O)Nc2ccccc2C(=O)N2CCOCC2)cc1Cl,-9,4,0,0
CC(=O)OCC1=C(C(=O)O)N2C(=O)C(NC(=O)c3ccc(COc4cccc(Cl)c4Cl)o3)C2SC1 (stereo not drawn),-1,16,0,3
O=C(Nc1cscc1S(=O)(=O)c1ccccc1)c1ccccc1Cl,2,9,0,1
Cc1ccc2c(c1)-c1nc3ccccc3cc1C2=NC1CCCCC1,nt,nt,nt,79*
CN(C)S(=O)(=O)c1ccc(C(=O)N2CCN(S(=O)(=O)c3cccs3)CC2)cc1,-2,0,0,-1
O=C(Nc1cc(-c2nc3ncccc3o2)ccc1Cl)c1ccc([N+](=O)[O-])o1,-3,3,28,8
CC(O)CNc1nc2ccccc2n1-c1ncnc2sc3c(c12)CCC3 (stereo not drawn),-1,-1,0,59*
O=C(NC1CC1)C1=C[C@H](c2c[nH]c3ccccc23)C[C@H](OCCCCO)O1,0,1,-5,72*
O=C(NCCCn1ccnc1)Nc1cccc(Cl)c1,-5,-5,-2,60*
Cc1ccc2c(c1)c1c(n2CC(O)CNC(CO)(CO)CO)CCCC1 (stereo not drawn),-8,-6,-1,0
SMILES,APOBEC3G inh,A3A deaminase,NTR1 agonist,AHR act
Cc1ccc(-c2nn(-c3ccccc3)cc2C(=O)NCC(c2cccs2)N2CCOCC2)cc1 (stereo not drawn),-7,0,4,5
O=C(O)c1cccc(N/N=C/c2cn(-c3ccccc3)nc2-c2cccs2)c1,-4,10,0,54*
COc1ccc2c(c1)C(c1ccc(Cl)cc1)NC(=O)C2 (stereo not drawn),-3,-2,-1,0
O=Cc1cn(-c2ccccc2)nc1-c1ccncc1,-12,2,-1,60*
C=CCNc1ncnc2c1[nH]c1ccc(C)cc12,-8,-3,0,105*
Cc1nn(-c2ccccc2)c2c1C(c1ccccc1)C(C#N)=C(N)O2 (stereo not drawn),-8,-4,2,38
O=C(Nc1ccccc1OC(F)F)c1oc2ccccc2c1COc1ccccc1,-10,-5,3,49*
Cc1c(C(=O)NCC(c2ccco2)N(C)C)oc2c(Cl)cccc12 (stereo not drawn),-9,-1,2,48*
Cc1ccc(C)c(N2CCN(C(=O)c3nn(C)c4c3CS(=O)(=O)c3ccccc3-4)CC2)c1,-9,-7,4,1
CCC(C)n1c(-c2cccc(S(=O)(=O)N3CCOCC3)c2)n[nH]c1=S (stereo not drawn),26,-4,0,nt
CCCCn1c(N)c(N(CCOC)C(=O)c2cc(C)oc2C)c(=O)[nH]c1=O,-11,-1,-1,-1
CCOC(=O)N/N=C/c1cn(CCCOc2ccc(C)cc2)c2ccccc12,-9,-5,-2,32
CCOc1ncccc1C(=O)N=c1sccn1C,1,1,-1,60*
O=c1c2c(nc3n1CCS3)c1cc(F)ccc1n2Cc1cc(=O)n2cc(Cl)ccc2n1,-5,-1,3,1
COc1ccccc1NC(=S)N(Cc1ccco1)Cc1cc2cc(C)ccc2[nH]c1=O,-2,1,6,71*
O=C(C[n+]1cc(Br)cc(Br)c1)c1ccc(Cl)cc1,-3,-4,0,9

# Screening results as filed in PubChem.
